Consider 5 compounds from PubChem BioAssay.

Inconclusive results are not listed. Active and inactive are the calls of the source.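 The calls were made as follows, unless noted: active = viability at or below 30% in both replicate assays; inconclusive = viability at or below 30% in just one of the two assays; inactive = the rest.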

A short description of experiment [1]: Her2 expression decrease, cell viability multiplex – SKBR3 breast tumor cells, AlphaScreen, ATP viability, primary screen (AID 461;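 active = Her2 level under about 52% in both replicate screens, with viability over 70% of control, limit read from the data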;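 as to Her2 level: lower value means less Her2 protein in the cells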;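 as to viability: percent of carrier control wells set as 100% viability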). The following applies: SKBR3 Her2 protein level, 18-24 h, measured here: SKBR3 viability, ATP luminescence, at 10 µM.
Experiment [2] deals with Receptor tyrosine-protein kinase erbB-2 (Homo sapiens) (UniProt P04626). Described as above. The following applies: 18-24 h, at 10 µM, stronger effect = lower value.
Experiment [3] is described as follows: reduced viability of SK-BR-3 breast cancer cells – cell-based, 24 h, human, pilot screen (AID 572;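 active = viability at or below 10% of carrier control in both of two separate runs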;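 also: compound exposure lasted between 18 and 24 h rather than exactly 24 h; 100% = carrier-treated control wells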). The following applies: SK-BR-3 viability, CellTiter-Glo luminescence, at 10 µM, stronger effect = lower value.
Experiment [4] in a line: HUVEC growth inhibition – cell-based, human, primary screen (AID 575).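 Also: 100% = median of untreated cell wells with 0.1% DMSO on each plate.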 As to conditions: HUVEC proliferation, CellTiter-Glo luminescence, 72 h; at 10 µM; stronger effect = lower value.
Experiment [5] can be described thus: H69AR cell proliferation blockers – human, duplicate replicates, primary screen (AID 580;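 active = viability at or under a set limit in both replicates, limit being median viability minus 3 SD, cut at about 48% in these data, passing the limit was not always enough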;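 also: 100% = mean luminescence of untreated wells and 0% = no signal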). The following applies: H69AR lung tumor cells viability, ATP luminescence, 72 h; at 10 µM; stronger effect = lower value.
The nature of experiment [6]: MRP1 drug-resistance reversers in H69AR cells – cell-based, doxorubicin co-treatment, pilot screen (AID 601;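 active = viability loss from added drug above about 55%, and viability with drug at most 40%, in both replicates, limit read from the data, passing the limit was not always enough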). As to conditions: CellTiter-Glo, 72 h, at 10 µM; for differential viability (reversal): stronger effect = higher value.
A short description of experiment [7]: yeast transport mutant growth inhibition pilot in 384-well plates, post-Golgi transport modulator project (AID 636; in the data active = inhibition above about 31%). As to conditions: absorbance 615 nm, about 18 h, stronger effect = higher value.
The nature of experiment [8]: growth suppression of yeast trafficking mutant, preliminary HTS, modulators of trafficking downstream of Golgi apparatus project, 1536-format plate, OD 615 nm (AID 637; in the data active = inhibition above about 30%). As to conditions: yeast transport mutant growth, absorbance 615 nm, 18 h; stronger effect = higher value.
The nature of experiment [9]: S. cerevisiae growth inhibition in permissive medium (OD615), pilot counter-assay for S. cerevisiae lifespan shortening project, permissive growth control (AID 705;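 active = growth inhibition above 25% in both replicates, a cutoff set 3 SD above the mean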). As to conditions: OD615, 24 h, at 10 µM, stronger effect = higher value.
Experiment [10] can be described thus: S. cerevisiae growth inhibition in restrictive medium, OD615, pilot screen, restrictive growth control, yeast lifespan reduction project (AID 706;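 active = growth inhibition above a set limit, 3 SD over mean compound inhibition, in both replicates, cut at about 43% in these data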;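 also: modified DeaD lifespan yeast strain shifted to restrictive glucose medium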). As to conditions: OD615, 48 h, at 10 µM, stronger effect = higher value.
A short description of experiment [11]: doxorubicin toxicity protection in MRP-1 cells – H69AR cells, CellTiter-Glo, duplicate, MRP-1 activator project, pilot screen (AID 807;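 active = viability increase at or above a cutoff of the median across tested compounds plus 3 SD, cut at about 8.5% in these data, passing the limit was not always enough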;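 also: compound pretreatment 18-22 h then 72 h combined with doxorubicin; 0% = doxorubicin alone and 100% = vehicle without doxorubicin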). As to conditions: H69AR viability with doxorubicin, CellTiter-Glo luminescence; at 10 µM; stronger effect = higher value.
Experiment [12] can be described thus: viability of HCT116 without oncogenic beta-catenin – human colon tumor cells, pilot screen (AID 823;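 active = cell viability at or below a set limit in both duplicate runs, the limit being the all-compound median minus 4 SD, cut at about 23% in these data, passing the limit was not always enough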;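 also: 0% = wells killed by 20 µM Hyamine and 100% = untreated DMSO cell wells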). As to conditions: HCT116 beta-catenin knockout viability, CellTiter-Glo, 60 h; at 10 µM; stronger effect = lower value.
Experiment [13] can be described thus: viability of PTEN-null HCT116 cells – cell-based, HCT116 clonal line, CellTiter-Glo, pilot screen (AID 824;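 active = viability at or below 27.92% in each of two runs, the all-compound median minus 4 SD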;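 also: 0% = 20 µM Hyamine control and 100% = vehicle cell control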). The following applies: HCT116 PTEN-deleted viability, 60 h, at 10 µM, stronger effect = lower value.
A short description of experiment [14]: RAM pathway blockade in budding yeast – dse1pr::URA3 reporter, 5-FOA selection, pilot screen (AID 869;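 active = inhibition over a set limit, the all-compound mean plus 3 SD, in both replicate runs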;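 also: 0% = DMSO wells with no growth and 100% = 10 µM 1-NA-PP1 with full growth; RAM network block rescues cells from 5-FOA so hits raise OD615 growth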). The following applies: S. cerevisiae dse1pr::URA3 5-FOA growth, OD615, 2 d; at 10 µM; stronger effect = higher value; strain carries analog-sensitive mutant Cbk1 kinase.
Experiment [15] in a line: RAM signaling pathway blockade in yeast – S. cerevisiae, Pdr1DBD-CYC8 efflux-inhibited sensitized strain, primary screen (AID 1298;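 active = RAM network inhibition above 8.4% in each of two replicates, 3 SD over the compound average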;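 also: 0% = DMSO untreated cells without growth and 100% = 10 µM 1-NA-PP1 full growth; higher means more yeast growth rescued from 5-FOA killing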). The following applies: S. cerevisiae cbk1-as DSE1-URA3 strain, 5-FOA growth OD615, 2 d; at 50 µM; stronger effect = higher value.
The mark [16] stands for this setting: H69AR cells + 2 uM doxorubicin, measured here: viability with 2 uM doxorubicin, stronger effect = lower value.
Where [17] appears, read: H69AR cells, compound alone cytotoxicity.

Receptor tyrosine-protein kinase erbB-2 (Homo sapiens), sequence (P04626 whole entry, looked up): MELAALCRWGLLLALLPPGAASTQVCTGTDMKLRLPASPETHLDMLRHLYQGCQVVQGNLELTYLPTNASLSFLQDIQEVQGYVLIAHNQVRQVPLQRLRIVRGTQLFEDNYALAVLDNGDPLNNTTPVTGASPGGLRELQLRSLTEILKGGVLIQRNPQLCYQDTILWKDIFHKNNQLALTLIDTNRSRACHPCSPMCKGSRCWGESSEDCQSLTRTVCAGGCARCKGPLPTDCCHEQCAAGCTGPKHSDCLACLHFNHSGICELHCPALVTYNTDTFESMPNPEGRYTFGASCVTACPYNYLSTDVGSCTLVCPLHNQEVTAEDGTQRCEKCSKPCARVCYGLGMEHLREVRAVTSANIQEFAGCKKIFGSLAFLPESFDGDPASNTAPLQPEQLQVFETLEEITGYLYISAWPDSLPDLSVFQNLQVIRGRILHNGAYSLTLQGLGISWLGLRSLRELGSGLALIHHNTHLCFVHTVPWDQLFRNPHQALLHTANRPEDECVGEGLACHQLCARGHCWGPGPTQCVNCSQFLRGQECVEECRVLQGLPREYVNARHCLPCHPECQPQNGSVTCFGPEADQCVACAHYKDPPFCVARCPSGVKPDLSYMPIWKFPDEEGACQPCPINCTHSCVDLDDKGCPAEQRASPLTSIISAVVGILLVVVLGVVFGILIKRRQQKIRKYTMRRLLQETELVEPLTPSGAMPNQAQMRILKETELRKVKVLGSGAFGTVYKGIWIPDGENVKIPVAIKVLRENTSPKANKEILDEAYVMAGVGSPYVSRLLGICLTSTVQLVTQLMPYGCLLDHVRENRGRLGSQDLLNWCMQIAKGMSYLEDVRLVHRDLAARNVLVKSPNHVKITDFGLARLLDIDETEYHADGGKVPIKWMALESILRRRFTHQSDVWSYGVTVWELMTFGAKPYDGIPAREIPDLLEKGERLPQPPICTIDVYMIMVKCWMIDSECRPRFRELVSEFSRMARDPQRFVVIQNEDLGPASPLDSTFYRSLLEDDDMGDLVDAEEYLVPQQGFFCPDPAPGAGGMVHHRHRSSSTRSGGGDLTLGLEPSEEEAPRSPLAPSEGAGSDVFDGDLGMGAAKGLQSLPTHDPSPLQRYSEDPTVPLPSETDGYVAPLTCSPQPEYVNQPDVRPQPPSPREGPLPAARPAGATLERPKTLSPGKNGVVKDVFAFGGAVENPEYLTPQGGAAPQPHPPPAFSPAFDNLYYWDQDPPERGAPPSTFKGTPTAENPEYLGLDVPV

With `COC(=O)CN1C(=O)C(O)(CC(=O)c2ccc(C)cc2)c2cc(Br)ccc21` (stereo not given), the viability is 102% in experiment [1]; 102% (inactive) in experiment [3]; 88.2% (inactive) in [4]; 81.6% (inactive) in [5]; 93.3% in [6] (setting [16]); 81.6% in experiment [6] (setting [17]). The viability was 91% (inactive) in [12] and 92.5% (inactive) in experiment [13]. Further, the Her2 level in [2] is 96.5% (inactive). Also, in experiment [6] (H69AR cells + 2 uM doxorubicin), the differential viability (reversal) was -11.8% (inactive). Moreover, the figures for the inhibition in experiment [7], in experiment [8] and in [14] were -0.27% (inactive), -1.5% (inactive) and 1.67% (inactive), respectively. For the same compound, the growth inhibition in experiment [9] is -15.5% (inactive); in experiment [10] it was 2.94% (inactive). For the same compound, in experiment [11], the viability increase was -0.78% (inactive). Moreover, the RAM network inhibition in experiment [15] was 2.87% (inactive).

Take `COC(=O)CSc1nnc(-c2ccncc2)o1`: the viability in experiment [1] is 116%; in [3] it was 116% (inactive); in experiment [4] it was 105% (inactive); in experiment [5] it was 95% (inactive); in [6] (setting [16]), 87%; in experiment [6] (setting [17]), 95%. Moreover, the viability was 93.2% (inactive) in experiment [12] and 94.2% (inactive) in [13]. Also, the Her2 level in [2] was 127% (inactive). Further, in experiment [6] (H69AR cells + 2 uM doxorubicin), the differential viability (reversal) was 7.96% (inactive). Also, the inhibition was -3.25% (inactive) in experiment [7], -7.33% (inactive) in [8] and 0.9% (inactive) in [14]. The growth inhibition in experiment [9] is -2.71% (inactive); in experiment [10], -17.9% (inactive). Further, the viability increase in [11] is -2.71% (inactive). For the same compound, in experiment [15], the RAM network inhibition is 0.67% (inactive).

Consider `COc1ccc(C2CC(=O)C(C=NCCCN3CCOCC3)=C(O)C2)cc1` (stereo not given), for which the viability in experiment [1] is 84.5%; in experiment [3], 84.5% (inactive); in experiment [4] it was 102% (inactive); in experiment [5], 99.3% (inactive); in experiment [6] (setting [16]), 86.5%; in [6] (setting [17]) it was 99.3%. Moreover, the viability was 103% (inactive) in experiment [12] and 101% (inactive) in [13]. Also, the Her2 level in experiment [2] was 82.5% (inactive). Also, the differential viability (reversal) in experiment [6] (H69AR cells + 2 uM doxorubicin) is 12.8% (inactive). The inhibition was -1.15% (inactive) in [7], -1.33% (inactive) in experiment [8] and 2.07% (inactive) in experiment [14]. Also, the values for the growth inhibition in [9] and in experiment [10] were -0.615% (inactive) and 1.58% (inactive), respectively. The viability increase in experiment [11] is 0.71% (inactive). For the same compound, the RAM network inhibition in experiment [15] was 3.01% (inactive).

In the case of `COc1ccc(N2CCN(Cc3nc4c(c(=O)n(C)c(=O)n4C)n3Cc3ccccc3C)CC2)cc1`, the viability in experiment [1] is 92.5%; in [3], 92.5% (inactive); in experiment [4] it was 94.5% (inactive); in experiment [5] it was 80% (inactive); in experiment [6] (setting [16]), 54.9%; in [6] (setting [17]), 80%. For the same compound, the viability in [12] was 90.7% (inactive); in experiment [13], 77.6% (inactive). Besides, the Her2 level in experiment [2] is 81% (inactive). Further, the differential viability (reversal) in [6] (H69AR cells + 2 uM doxorubicin) was 25.1% (inactive). The values for the inhibition in experiment [7], in experiment [8] and in experiment [14] were -2.4% (inactive), -2% (inactive) and 1.29% (inactive), respectively. For the same compound, the growth inhibition was -12.5% (inactive) in experiment [9] and -24.9% (inactive) in experiment [10]. The viability increase in experiment [11] is -4.52% (inactive). Besides, the RAM network inhibition in experiment [15] was -0.26% (inactive).

As for `CCOc1ccccc1C1C(C(=O)Nc2ccc(OC)cc2)=C(C)Nc2nc(CCCO)nn21` (stereo not given), the viability in experiment [1] is 87.5%; in [3], 87.5% (inactive); in experiment [4], 84.4% (inactive); in experiment [5], 91.3% (inactive); in experiment [6] (setting [16]), 82.6%; in [6] (setting [17]), 91.3%. Besides, the viability in [12] was 109% (inactive); in [13], 98.7% (inactive). Further, in [2], the Her2 level was 89.5% (inactive). Further, the differential viability (reversal) in experiment [6] (H69AR cells + 2 uM doxorubicin) was 8.7% (inactive). Also, the inhibition in experiment [7] is -0.4% (inactive); in [8] it was -2.17% (inactive); in experiment [14], 0.865% (inactive). Moreover, the growth inhibition is -9.82% (inactive) in experiment [9] and -7.01% (inactive) in experiment [10]. Further, the viability increase in experiment [11] is -0.17% (inactive). The RAM network inhibition in [15] is 1.36% (inactive).
